In PubChem BioAssay (NCATS):
Results filed as inconclusive are left out. A number with no mark means an inactive call. Calls come from the whole dose curve; as a rule, active = well fitted inhibition curve with a large enough effect; inconclusive = small, poorly fitted or top-dose-only effect; inactive = flat fitted curve, though single readings scatter.

Target: Calcium and integrin-binding protein 1 (Homo sapiens) (UniProt Q99828)
Assay: Primary qHTS for Identification of Calcium Integrin Binding Protein 1 (CIB1) Competitor (AID 1508620);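 note: GST tagged CIB1 binding a fluorescein labelled alphaIIb integrin peptide tracer; top concentration of the series differs between compounds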
Details: CIB1-GST / FITC-alphaIIb peptide fluorescence polarization; series mostly up to 114 µM; activity change, negative = inhibition: at the top concentration
Procedure, shortened: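 CIB1-GST (1 uM final) and compound incubated 15 min at room temperature before adding FITC-alphaIIb peptide tracer (100 nM final). Competition for binding read by fluorescence polarization (ex 480, em 540) after another 15 min at room temperature.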
% is set by controls: 0 for no effect and ±100 for the full control effect.

Sequence of Calcium and integrin-binding protein 1 (Homo sapiens) (Q99828 whole entry, looked up): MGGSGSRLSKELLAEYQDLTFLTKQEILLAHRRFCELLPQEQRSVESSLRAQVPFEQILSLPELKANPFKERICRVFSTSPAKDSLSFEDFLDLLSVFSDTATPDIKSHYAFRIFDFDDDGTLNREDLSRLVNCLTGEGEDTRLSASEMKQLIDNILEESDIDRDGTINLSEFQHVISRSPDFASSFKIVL

| SMILES | activity change, negative = inhibition |
| --- | --- |
| Cc1ccccc1CN1C2=NCCN2C(=O)C2=C1CCN(Cc1ccccc1)C2 | 2.38% |
| CC1CCC2(C=O)C(CO)=CCCC2C1(C)CC(=O)O (centres undefined) | 5% |
| CC(=O)O[C@H]1C[C@@](O)(C(C)C)C2[C@@H](OC(=O)c3ccc(O)cc3)C[C@@]3(C)O[C@H]3C[C@]21C (some centres undefined) | -0.705% [at 57.7 µM] |
| C[C@@]12CC[C@@H]3[C@@](CC[C@H]4[C@@]3(C)CCC[C@@]4(C)C(=O)O)(CC1=O)C2 | 1.97% |
| CC(=O)O[C@@H]1c2c(C)coc2C(=O)[C@@]23O[C@@H]2CC[C@H](C)[C@@]13C | 0.978% |
| CC1OC(O[C@H]2CC[C@@]3(C)C(CC[C@]4(C)C3CC=C3C5CC(C)(C)CC[C@]5(C(=O)OC5OC(CO)C(OC6OC(COC7OCC(O)C(O)C7O)C(O)C(O)C6O)C(O)C5O)CC[C@]34C)C2(C)C)C(O)C(O)C1OC1OCC(OC2OCC(O)C(O)C2O)C(O)C1O (some centres undefined) | -11.1% [at 12.4 µM] |
| CC1OC(OC2C(O)C(OC3CCC4(C)C(CCC5(C)C4CC=C4C6CC(C)(COC7OC(CO)C(O)C(O)C7O)CC(O)C6(C)CCC45C)C3(C)C)OC(C(=O)O)C2O)C(O)C(O)C1OC1OCC(O)C(O)C1O (centres undefined) | 0.165% [at 30.2 µM] |
| CC1CCC2(C(=O)O)CCC3(C)C(=CCC4C5(C)CCC(OC(=O)/C=C/c6ccccc6)C(C)(C)C5CCC43C)C2C1C (centres undefined) | 0.715% [at 30.2 µM] |
| C[C@@H]1O[C@@H](O[C@H]2[C@H](O)[C@@H](O)[C@H](OC3CCC4(C)C5CCC(C)(C(CO)OC6OC(CO)C(O)C(O)C6O)CC5=CCC4C3(C)C)O[C@@H]2CO)[C@H](O)[C@H](O)[C@H]1O (some centres undefined) | 0.947% [at 30.2 µM] |
